In PubChem BioAssay (EPA / NIEHS):
Values joined by “and” are separate entries in the source; they are usually repeats but may differ in a detail not shown here. Equal entries are not always repeated. Records with an inconclusive call do not appear. Active and inactive are the calls of the source. How the source made its calls, unless noted: active means hit-call score of the fitted dose curve at least 0.9, where 1 is the maximum; inconclusive means response in the unintended direction; inactive means score below 0.9.

Tests used:
[1] = read-out: alkyl and aryl transferase (GSTA2), GSTA2 (gene 2939); assay: CLD_GSTA2_6hr: CellzDirect (CLD) Gene Expression Assay for alkyl and aryl transferase (GSTA2) at 6 hours (AID 2283666)
Summary of the method: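 Primary human hepatocytes from two donor preparations were dosed daily with fresh compound at multiple concentrations, 0.2% DMSO vehicle. GSTA2 mRNA was measured at 6 hours by qNPA chemiluminescence; induction fitted relative to DMSO, with cytotoxicity flagged morphologically.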

[2] = Tanguay_ZF_120hpf_TR_legacy: (Legacy) Oregon State University Tanguay Lab 120 Hour Post-fertilization zebrafish Assay for Touch Response (AID 2283667)
Summary of the method: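 Tropical 5D wild-type zebrafish embryos were exposed statically in sealed, foil-covered plates at 28C until 120 hpf, with 0.64% (vol/vol) final DMSO. Touch response was scored as present or absent; embryos that died were not scored.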

[3] = read-out: sulfotransferase (SULT2A), SULT2A1 (gene 6822); assay: CLD_SULT2A_6hr: CellzDirect (CLD) Gene Expression Assay for sulfotransferase (SULT2A) at 6 hours (AID 2283669);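 further: hits raise transcript level above the DMSO vehicle baseline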
Summary of the method: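 Primary human hepatocytes from two donor preparations were dosed daily with chemicals or 0.2% DMSO and harvested at 6 h. Transcript induction read by qNPA chemiluminescence, fitted for gain of signal relative to DMSO; morphology-based cytotoxicity annotated.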

[4] = read-out: glucuronosyltransferase (UGT1A1), UGT1A1 (gene 54658); assay: CLD_UGT1A1_6hr: CellzDirect (CLD) Gene Expression Assay for glucuronosyltransferase (UGT1A1) at 6 hours (AID 2283672)
Summary of the method: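 Primary human hepatocytes from two donor preparations, dosed with fresh solutions in 0.2% DMSO, harvested at 6 h. UGT1A1 mRNA measured by qNPA chemiluminescence; induction fitted upward versus DMSO.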

[5] = CLD_ACTIN_6hr: CellzDirect (CLD) Gene Expression Assay for Baseline Control (Actin) at 6 hours (AID 2283676);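 further: active means increased actin mRNA relative to DMSO vehicle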
Summary of the method: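 Primary human hepatocytes dosed with fresh chemical solutions (vehicle 0.2% DMSO), harvested at 6 h. Actin mRNA quantified by quantitative nuclease protection assay with chemiluminescent read-out, as background control relative to DMSO.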

[6] = read-out: Cytochrome P450 2B6 (Homo sapiens) (UniProt P20813); assay: CLD_CYP2B6_6hr: CellzDirect (CLD) Gene Expression Assay for xenobiotic metabolism (CYP2B6) at 6 hours (AID 2283677);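 further: actives raise CYP2B6 transcript above DMSO baseline so AC50 marks an inducer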
Summary of the method: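 Primary human hepatocytes dosed with chemicals at multiple concentrations, vehicle 0.2% DMSO; CYP2B6 mRNA induction measured 6 h after dosing by quantitative nuclease protection assay with chemiluminescence, gain of signal fitted relative to DMSO.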

[7] = CCTE_Padilla_ZF_144hpf_TERATOSCORE: (Legacy) CCTE's 144 Hour Post-fertilization zebrafish Assay Teratoscore, Padilla Lab (AID 2283679; active means hit-call score of the fitted dose curve at least 0.9, where 1 is the maximum; inactive means score below 0.9;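 on AC50: zebrafish embryos with chorions exposed by immersion from 6-8 hpf to 5 dpf with daily renewal; teratogenicity score from eye scoring of death hatching and malformations at 144 hpf; higher score means more developmental defects relative to DMSO baseline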)
Summary of the method: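 Larvae scored by eye at 144 hpf for death, hatching and malformations after a day in clean Hanks'. Before that, daily-renewed exposure at 80 uM (0.4% DMSO, 26C) from roughly 6-8 hpf through 5 dpf, 4 embryos per chemical.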

[8] = read-out: Cytochrome P450 3A4 (Homo sapiens) (UniProt P08684); assay: CLD_CYP3A4_6hr: CellzDirect (CLD) Gene Expression Assay for xenobiotic metabolism (CYP3A4) at 6 hours (AID 2283680)
Summary of the method: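 Primary human hepatocytes (two donor preparations) dosed; CYP3A4 mRNA harvested at 6 h and quantified by qNPA chemiluminescence. Gain of signal fitted against 0.2% DMSO vehicle; cytotoxicity flagged by phase-contrast morphology.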

[9] = read-out: Glyceraldehyde-3-phosphate dehydrogenase (Homo sapiens) (UniProt P04406); assay: CLD_GAPDH_6hr: CellzDirect (CLD) Gene Expression Assay for Baseline Control (Glyceraldehyde 3-phosphate dehydrogenase) at 6 hours (AID 2283681);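 further: active means increased signal relative to DMSO vehicle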
Summary of the method: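 Primary human hepatocytes from two donor preparations, dosed at multiple concentrations with 0.2% DMSO vehicle; GAPDH mRNA measured 6 h after dosing by chemiluminescent quantitative nuclease protection assay (qNPA) on denatured lysates. Serves as background control; cytotoxicity annotated by morphology.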

[10] = read-out: xenobiotic metabolism (CYP1A2), CYP1A2 (gene 1544); assay: CLD_CYP1A2_24hr: CellzDirect (CLD) Gene Expression Assay for xenobiotic metabolism (CYP1A2) at 24 hours (AID 2283683)
Summary of the method: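 Primary human hepatocytes from two donor preparations dosed daily with multiple concentrations of chemical, 0.2% DMSO vehicle. CYP1A2 mRNA at 24 h quantified by qNPA chemiluminescence; gain of signal analyzed relative to DMSO. Cytotoxicity flagged by phase-contrast morphology.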

[11] = read-out: Broad substrate specificity ATP-binding cassette transporter ABCG2 (Homo sapiens) (UniProt Q9UNQ0); assay: CLD_ABCG2_24hr: CellzDirect (CLD) Gene Expression Assay for ABC Transporter (ABCG2) at 24 hours (AID 2283685)
Summary of the method: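 Primary human hepatocytes were dosed daily with ToxCast chemicals at multiple concentrations (vehicle 0.2% DMSO). ABCG2 mRNA was measured at 24 h by qNPA chemiluminescence; induction was scored as gain of signal versus DMSO.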

[12] = read-out: Cytochrome P450 (CYP24A1_1), CYP24A1 (gene 1591); assay: LTEA_HepaRG_CYP24A1_1: Life Technologies and Expression Analysis (LTEA) Assay for Cytochrome P450 (CYP24A1_1) using HepaRG (AID 2283671; active means hit-call score of the fitted dose curve at least 0.9, where 1 is the maximum; inactive means score below 0.9); conditions: mRNA level, 48 h; actives raise or lower the signal
Summary of the method: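 HepaRG, 48 h exposure, 8-pt half-log series from 100 uM in 0.5% DMSO, duplicates. Readout: TaqMan qRT-PCR of CYP24A1 mRNA, housekeeping-normalized (ACTB/GAPDH/POLR2A). Bidirectional curve fit vs DMSO baseline.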

[13] = read-out: Cytochrome P450 2C19 (Homo sapiens) (UniProt P33261); assay: CLD_CYP2C19_24hr: CellzDirect (CLD) Gene Expression Assay for xenobiotic metabolism (CYP2C19) at 24 hours (AID 2283687);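 further: activity means mRNA induction above DMSO vehicle baseline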
Summary of the method: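 Primary human hepatocytes (two donor preparations) dosed daily with fresh test chemical in 0.2% DMSO vehicle; CYP2C19 mRNA induction measured at 24 h by quantitative nuclease protection assay with chemiluminescence, fitted for gain of signal versus DMSO.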

[14] = read-out: Cytochrome P450 2C9 (Homo sapiens) (UniProt P11712); assay: CLD_CYP2C9_24hr: CellzDirect (CLD) Gene Expression Assay for xenobiotic metabolism (CYP2C9) at 24 hours (AID 2283688)
Summary of the method: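 Primary human hepatocytes from two donor preparations, dosed daily for two days at multiple concentrations; vehicle 0.2% DMSO. CYP2C9 mRNA induction at 24 h measured by qNPA chemiluminescence relative to DMSO; cytotoxicity annotated from morphology.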

[15] = read-out: HMG-CoA synthase (HMGCS2), HMGCS2 (gene 3158); assay: CLD_HMGCS2_6hr: CellzDirect (CLD) Gene Expression Assay for HMG-CoA synthase (HMGCS2) at 6 hours (AID 2283682);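 further: actives raise HMGCS2 transcript above the 0.2% DMSO vehicle baseline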
Summary of the method: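 Primary human hepatocytes dosed daily with fresh chemical, 0.2% DMSO vehicle; HMGCS2 mRNA measured at 6 h by qNPA chemiluminescence. Gain of signal fitted against DMSO; cytotoxicity flagged from phase-contrast morphology.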

[16] = read-out: Cytochrome P450 2B6 (Homo sapiens) (UniProt P20813); assay: CLD_CYP2B6_24hr: CellzDirect (CLD) Gene Expression Assay for xenobiotic metabolism (CYP2B6) at 24 hours (AID 2283686)
Summary of the method: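 Primary human hepatocytes dosed daily for two days with fresh solutions, harvested at 24 hours; mRNA induction quantified by qNPA chemiluminescence, gain of signal vs 0.2% DMSO vehicle. Cytotoxicity annotated from phase-contrast morphology.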

[17] = read-out: organic anion transporter (SLCO1B1), SLCO1B1 (gene 10599); assay: CLD_SLCO1B1_6hr: CellzDirect (CLD) Gene Expression Assay for organic anion transporter (SLCO1B1) at 6 hours (AID 2283668);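 further: active means mRNA induction above DMSO baseline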
Summary of the method: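 Primary human hepatocytes dosed daily with test chemicals (multiple concentrations) in 0.2% DMSO vehicle; harvested at 6 h. SLCO1B1 mRNA quantified by qNPA chemiluminescence, fitted as gain-of-signal versus DMSO; cytotoxicity from phase-contrast morphology flagged alongside.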

[18] = read-out: xenobiotic metabolism (CYP1A1), CYP1A1 (gene 1543); assay: CLD_CYP1A1_24hr: CellzDirect (CLD) Gene Expression Assay for xenobiotic metabolism (CYP1A1) at 24 hours (AID 2283673);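 further: CYP1A1 mRNA level by quantitative nuclease protection with chemiluminescence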
Summary of the method: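 Primary human hepatocytes dosed daily with fresh solutions in 0.2% DMSO vehicle. mRNA measured at 24 h by quantitative nuclease protection assay with chemiluminescence; gain-of-signal fit versus DMSO, with morphology-based cytotoxicity flags.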

[19] = read-out: ABC Transporter (ABCB1), ABCB1 (gene 5243); assay: CLD_ABCB1_24hr: CellzDirect (CLD) Gene Expression Assay for ABC Transporter (ABCB1) at 24 hours (AID 2283684)
Summary of the method: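 Primary human hepatocytes, two donor preparations, dosed daily with fresh solutions; vehicle 0.2% DMSO; harvested at 24 h. ABCB1 mRNA measured by quantitative nuclease protection assay (chemiluminescence); morphology-based cytotoxicity annotated.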

Measured: AC50

Chain of Cytochrome P450 3A4 (Homo sapiens) (P08684 whole entry, looked up): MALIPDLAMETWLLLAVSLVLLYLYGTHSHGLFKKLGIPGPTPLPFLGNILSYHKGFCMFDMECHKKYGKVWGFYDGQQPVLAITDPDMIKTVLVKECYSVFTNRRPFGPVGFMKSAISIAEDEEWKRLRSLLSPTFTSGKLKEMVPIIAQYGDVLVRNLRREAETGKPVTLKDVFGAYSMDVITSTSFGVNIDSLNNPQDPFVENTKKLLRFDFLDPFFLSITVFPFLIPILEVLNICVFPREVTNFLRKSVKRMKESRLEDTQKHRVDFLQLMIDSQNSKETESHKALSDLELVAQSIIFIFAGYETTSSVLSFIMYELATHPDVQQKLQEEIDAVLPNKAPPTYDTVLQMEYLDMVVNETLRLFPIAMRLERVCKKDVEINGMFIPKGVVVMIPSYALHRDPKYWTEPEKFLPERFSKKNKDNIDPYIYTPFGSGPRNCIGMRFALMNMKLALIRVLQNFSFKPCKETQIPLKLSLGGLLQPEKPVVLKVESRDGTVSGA
Chain of Cytochrome P450 2C19 (Homo sapiens) (P33261 whole entry, looked up): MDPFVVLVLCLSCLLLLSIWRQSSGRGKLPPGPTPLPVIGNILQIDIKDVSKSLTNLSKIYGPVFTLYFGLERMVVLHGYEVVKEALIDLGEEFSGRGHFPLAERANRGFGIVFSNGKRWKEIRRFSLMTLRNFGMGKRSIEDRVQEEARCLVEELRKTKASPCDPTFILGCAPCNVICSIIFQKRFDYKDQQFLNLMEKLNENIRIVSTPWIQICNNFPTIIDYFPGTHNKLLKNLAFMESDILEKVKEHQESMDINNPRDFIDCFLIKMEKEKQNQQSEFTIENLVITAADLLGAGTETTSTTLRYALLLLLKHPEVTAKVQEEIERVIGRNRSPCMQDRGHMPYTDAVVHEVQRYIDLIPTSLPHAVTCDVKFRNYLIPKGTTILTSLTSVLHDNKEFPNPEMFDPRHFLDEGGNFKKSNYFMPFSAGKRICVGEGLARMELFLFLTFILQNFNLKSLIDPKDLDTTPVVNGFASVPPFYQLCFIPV
Chain of Glyceraldehyde-3-phosphate dehydrogenase (Homo sapiens) (P04406 whole entry, looked up): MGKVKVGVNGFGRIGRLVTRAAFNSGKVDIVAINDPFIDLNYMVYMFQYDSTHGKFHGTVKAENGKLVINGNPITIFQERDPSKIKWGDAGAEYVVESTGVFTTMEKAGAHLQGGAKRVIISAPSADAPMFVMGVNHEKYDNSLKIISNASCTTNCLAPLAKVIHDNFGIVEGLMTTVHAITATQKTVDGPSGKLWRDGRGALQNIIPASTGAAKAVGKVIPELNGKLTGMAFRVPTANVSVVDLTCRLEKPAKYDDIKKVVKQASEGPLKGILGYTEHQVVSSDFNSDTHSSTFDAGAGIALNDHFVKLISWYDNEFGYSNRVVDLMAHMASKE
Chain of Broad substrate specificity ATP-binding cassette transporter ABCG2 (Homo sapiens) (Q9UNQ0 whole entry, looked up): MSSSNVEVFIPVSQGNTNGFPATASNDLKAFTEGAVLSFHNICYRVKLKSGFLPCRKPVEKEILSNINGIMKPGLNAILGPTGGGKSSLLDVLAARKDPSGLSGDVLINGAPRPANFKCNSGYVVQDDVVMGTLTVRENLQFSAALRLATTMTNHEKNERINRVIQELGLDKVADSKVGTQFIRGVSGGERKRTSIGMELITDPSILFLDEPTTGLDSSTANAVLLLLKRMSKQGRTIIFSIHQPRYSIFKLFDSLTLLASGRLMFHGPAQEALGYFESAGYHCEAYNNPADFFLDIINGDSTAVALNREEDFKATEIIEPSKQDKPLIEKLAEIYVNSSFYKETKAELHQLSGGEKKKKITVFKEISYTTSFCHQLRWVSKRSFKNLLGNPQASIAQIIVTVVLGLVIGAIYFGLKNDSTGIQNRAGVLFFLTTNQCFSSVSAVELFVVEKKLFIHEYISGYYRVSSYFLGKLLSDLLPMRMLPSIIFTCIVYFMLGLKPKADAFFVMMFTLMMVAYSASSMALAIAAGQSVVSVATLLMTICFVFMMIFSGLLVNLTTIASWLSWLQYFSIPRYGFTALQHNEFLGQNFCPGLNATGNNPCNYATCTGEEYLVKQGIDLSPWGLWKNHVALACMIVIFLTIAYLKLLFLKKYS

CC(C)Oc1cc(-n2nc(C(C)(C)C)oc2=O)c(Cl)cc1Cl
active: [6] 1.9 µM | [7] 9.05 µM | [8] 1.89 µM | [10] 4.14 µM
inactive: [1] | [2] | [3] | [4] | [5] | [9] | [11]

C=CC1(C)OC(=O)N(c2cc(Cl)cc(Cl)c2)C1=O (centres undefined)
inactive: [2] | [12] | [4] | [5] | [8] | [9] | [11] | [13] | [14]
active: [6] 8.32 µM | [7] 145 µM

N#Cc1nn(-c2c(Cl)cc(C(F)(F)F)cc2Cl)c(N)c1S(=O)C(F)(F)F (centres undefined)
inactive: [1] | [2] | [3] | [4] | [8] | [9] | [15] | [11]
active: [6] 2.91 µM | [7] 31.1 µM

CC1=C(C(=O)Nc2ccccc2)SCCO1
inactive: [2] | [3] | [4] | [8] | [14]
active: [6] 15.2 µM | [7] 6.4 µM | [16] 6 µM

Fc1ccc(Oc2ccnc3cc(Cl)cc(Cl)c23)cc1
active: [6] 20 µM | [7] 5.83 µM
inactive: [2] | [4] | [11]

COc1ccc(C(c2ccc(OC)cc2)C(Cl)(Cl)Cl)cc1
active: [6] 7.31 µM | [7] 1.14 µM
inactive: [2] | [3] | [4] | [14]

OC(c1ccc(Cl)cc1)(c1cncnc1)c1ccccc1Cl (centres undefined)
inactive: [2] | [17] | [3] | [12] | [4] | [5] | [8] | [9] | [11]
active: [6] 0.442 µM | [7] 32.2 µM

C#CCOS(=O)OC1CCCCC1Oc1ccc(C(C)(C)C)cc1 (centres undefined)
active: [18] 20 µM | [6] 1.9 µM | [7] 0.22 µM | [8] 1.89 µM | [16] 3.2 µM
inactive: [1] | [2] | [3] | [4] | [5] | [15] | [11] | [14]

O=C(O)COc1nc(Cl)c(Cl)cc1Cl
not listed: [5] | [8] | [10] | [12] | [16] | [17] | [18]
inactive: all other assays above

CCOC(=O)C(Cl)Cc1cc(-n2nc(C)n(C(F)F)c2=O)c(F)cc1Cl (centres undefined)
inactive: [3] | [4] | [8] | [9] | [11] | [13] | [14]
active: [2] 17 µM | [6] 3.01 µM | [7] 0.57 µM

Cc1cc(Cl)ccc1OCC(=O)O
inactive: [1] | [2] | [3] | [4] | [5] | [7] | [9] | [11] | [13] | [14]

CS/C(C)=N/OC(=O)N(C)SN(C)C(=O)O/N=C(\C)SC
inactive: [2] | [5] | [9] | [11] | [13] | [14]
active: [7] 32.7 µM

CCNc1nc(Cl)nc(NCC)n1
inactive: [2] | [17] | [4] | [5] | [7] | [9] | [14]
active: [18] 5.56 µM | [6] 7.74 µM | [10] 5.26 µM | [16] 9.74 µM

COc1nc(C)nc(NC(=O)NS(=O)(=O)c2ccccc2Cl)n1
not listed: [2] | [10] | [12] | [16] | [19]
inactive: all other assays above

COC(=O)c1ccccc1C(=O)OC
inactive: [2] | [17] | [4] | [5] | [7] | [15] | [13] | [14]

COc1nc(C)nc(NC(=O)NS(=O)(=O)c2ccccc2CCC(F)(F)F)n1
active: [6] 3.21 µM and 1.89 µM
not listed: [2] | [10] | [12] | [16] | [18] | [19]
inactive: all other assays above

CNC(=O)ON=CC(C)(C)SC
inactive: [1] | [4] | [5] | [6] | [8] | [9] | [11] | [13] | [14]
active: [2] 21 µM | [7] 65.3 µM

CCCCOC(=O)c1ccccc1C(=O)OCCCC
active: [7] 1.83 µM | [10] 4.9 µM and 20 µM
not listed: [1] | [12] | [13] | [16] | [18] | [19]
inactive: all other assays above
